Source: PubChem BioAssay AID1159580 (chemical genetic matrix, 2015)
Several values for one entry are separate records, joined by “and”; a condition that tells them apart may be missing. Identical values can stand only once. Hit rate of the full screen: of about 5,500 compounds, about 2,000 (36%) were called active. About 18% were inconclusive and are not listed. Cut-off read from the data, not from the text of the source: active = normalized growth mostly below about 0.91 (no sharp cut-off); inconclusive = no clear call, values can overlap the other calls; inactive = mostly above about 0.92. The list shows a part of the results.

Test: chemical genetic growth profiling, strain panel (AID 1159580);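 note: tested at 20 µM; growth read once vehicle control cultures reached saturation at 30 °C; 1 = growth at the plate median or of vehicle wells; lower values mean less growth of the strain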
Settings: S. cerevisiae deletion strains, growth OD

Measured: normalized growth

OC(CCN1CCCCC1)(c1ccccc1)c1ccccc1
inactive: locus YAL021C, strain ccr4, active compounds read low 1.01 | locus YAL026C, strain drs2, active compounds read low 0.985 | locus YAL030W, strain snc1, active compounds read low 0.99 | locus YBL061C, strain skt5, active compounds read low 0.986 | locus YBR009C, strain hhf1, active compounds read low 0.939 | locus YBR021W, strain FUR4, active compounds read low 1.02 | locus YBR023C, strain chs3, active compounds read low 0.99 | locus YBR171W, strain sec66, active compounds read low 0.987 | locus YBR229C, strain ROT2, active compounds read low 1 | locus YBR231C, strain swc5, active compounds read low 1.01 | locus YBR279W, strain paf1, active compounds read low 0.995 | locus YCL011C, strain gbp2, active compounds read low 0.969 | locus YCL016C, strain dcc1, active compounds read low 0.975 | locus YCL029C, strain bik1, active compounds read low 1.01 | locus YCL061C, strain MRC1, active compounds read low 1 | locus YCL069W, strain vba3, active compounds read low 0.977 | locus YCR088W, strain abp1, active compounds read low 0.983 | locus YDL005C, strain med2, active compounds read low 1.01 | locus YDL035C, strain GPR1, active compounds read low 1.04 | locus YDL040C, strain nat1, active compounds read low 0.992 | locus YDL074C, strain BRE1, active compounds read low 1.03 | locus YDL101C, strain DUN1, active compounds read low 1.01 | locus YDL134C, strain PPH21, active compounds read low 1.03 | locus YDL185W, strain tfp1, active compounds read low 1.01 | locus YDL192W, strain arf1, active compounds read low 1.02 | locus YDR001C, strain nth1, active compounds read low 0.989 | locus YDR069C, strain doa4, active compounds read low 0.997 | locus YDR101C, strain arx1, active compounds read low 0.993 | locus YDR137W, strain rgp1, active compounds read low 1.01 | locus YDR159W, strain sac3, active compounds read low 1.01 | locus YDR162C, strain NBP2, active compounds read low 1.01 | locus YDR195W, strain ref2 1.02 | locus YDR297W, strain sur2, active compounds read low 0.984 | locus YDR318W, strain mcm21, active compounds read low 1.01 | locus YDR334W, strain swr1, active compounds read low 0.99 | locus YDR335W, strain msn5, active compounds read low 0.986 | locus YDR388W, active compounds read low 1.01 | locus YDR392W, strain spt3, active compounds read low 0.886 | locus YDR502C, strain sam2, active compounds read low 1 | locus YEL003W, strain gim4, active compounds read low 0.98 | locus YEL037C, strain rad23, active compounds read low 0.985 | locus YEL061C, strain CIN8 (second series), active compounds read low 0.977 | locus YEL061C, strain CIN8, active compounds read low 1.01 | locus YER015W, strain faa2, active compounds read low 0.994 | locus YER016W, strain bim1, active compounds read low 0.997 | locus YER110C, active compounds read low 1.01 | locus YER111C, strain swi4, active compounds read low 0.983 | locus YER155C, strain BEM2 (second series), active compounds read low 0.995 | locus YER155C, strain BEM2, active compounds read low 1 | locus YER167W, strain BCK2, active compounds read low 1.01 | locus YFR010W, strain ubp6, active compounds read low 0.987 | locus YGL078C, strain dbp3, active compounds read low 1 | locus YGL086W, strain mad1, active compounds read low 1 | locus YGL167C, strain pmr1, active compounds read low 0.984 | locus YGL173C, strain kem1, active compounds read low 0.986 | locus YGL227W, strain vid30, active compounds read low 0.989 | locus YGL240W, strain doc1, active compounds read low 1.02 | locus YGL248W, strain PDE1, active compounds read low 1.01 | locus YGL253W, strain hxk2, active compounds read low 1.02 | locus YGR078C, strain PAC10, active compounds read low 1.01 | locus YGR135W, strain pre9, active compounds read low 1.01 | locus YGR252W, strain gcn5, active compounds read low 1.01 | locus YHR013C, strain ard1, active compounds read low 1.01 | locus YHR027C, strain rpn1, active compounds read low 0.99 | locus YHR030C, strain SLT2, active compounds read low 1.01 and 1.03 | locus YHR079C, strain IRE1 (second series), active compounds read low 1.01 | locus YHR079C, strain IRE1, active compounds read low 1.03 | locus YHR094C, strain hxt1, active compounds read low 1.01 | locus YHR129C, strain ARP1, active compounds read low 1 | locus YHR142W, strain chs7, active compounds read low 0.946 | locus YHR200W, strain rpn10, active compounds read low 1.01 | locus YIL066C, strain RNR3, active compounds read low 1.01 | locus YIL073C, strain SPO22, active compounds read low 1.09 | locus YIL125W, strain kgd1, active compounds read low 1.01 | locus YIR030C, strain dcg1, active compounds read low 1.01 | locus YJL092W, strain hpr5, active compounds read low 0.988 | locus YJL095W, strain BCK1 (second series), active compounds read low 0.982 | locus YJL095W, strain BCK1, active compounds read low 0.996 and 1.05 | locus YJL115W, strain asf1, active compounds read low 0.982 | locus YJL129C, strain trk1, active compounds read low 0.987 | locus YJL134W, strain LCB3, active compounds read low 1 | locus YJL154C, strain vps35, active compounds read low 0.984 | locus YJL164C, strain tpk1, active compounds read low 0.967 | locus YJL166W, strain qcr8, active compounds read low 1 | locus YJL168C, strain set2, active compounds read low 1.01 | locus YJL187C, strain SWE1 (second series), active compounds read low 1.01 | locus YJL187C, strain SWE1, active compounds read low 0.996 | locus YJR043C, strain POL32, active compounds read low 1.04 | locus YJR066W, strain TOR1, active compounds read low 0.938
